# Publication PMC4336329 (PLoS ONE, 2015)
# Among all 310,000 compounds or so, about 14,000 (4.5%) showed an effect of 50% or more. The effect is printed as a negative number. The list comes from a sample in which strong results are over-represented; it also holds similar structures and randomly drawn compounds.
# Target: human ether-à-go-go-related gene (hERG) potassium channel (human, UniProt Q12809)
# Experiment: primary screen, population patch clamp on CHO cells stably expressing hERG; higher = less effect of the substance
# 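Further: peak tail current of the secondary pulse compared with the same well before compound.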
# Sequence of human ether-à-go-go-related gene (hERG) potassium channel (Q12809 whole entry, looked up): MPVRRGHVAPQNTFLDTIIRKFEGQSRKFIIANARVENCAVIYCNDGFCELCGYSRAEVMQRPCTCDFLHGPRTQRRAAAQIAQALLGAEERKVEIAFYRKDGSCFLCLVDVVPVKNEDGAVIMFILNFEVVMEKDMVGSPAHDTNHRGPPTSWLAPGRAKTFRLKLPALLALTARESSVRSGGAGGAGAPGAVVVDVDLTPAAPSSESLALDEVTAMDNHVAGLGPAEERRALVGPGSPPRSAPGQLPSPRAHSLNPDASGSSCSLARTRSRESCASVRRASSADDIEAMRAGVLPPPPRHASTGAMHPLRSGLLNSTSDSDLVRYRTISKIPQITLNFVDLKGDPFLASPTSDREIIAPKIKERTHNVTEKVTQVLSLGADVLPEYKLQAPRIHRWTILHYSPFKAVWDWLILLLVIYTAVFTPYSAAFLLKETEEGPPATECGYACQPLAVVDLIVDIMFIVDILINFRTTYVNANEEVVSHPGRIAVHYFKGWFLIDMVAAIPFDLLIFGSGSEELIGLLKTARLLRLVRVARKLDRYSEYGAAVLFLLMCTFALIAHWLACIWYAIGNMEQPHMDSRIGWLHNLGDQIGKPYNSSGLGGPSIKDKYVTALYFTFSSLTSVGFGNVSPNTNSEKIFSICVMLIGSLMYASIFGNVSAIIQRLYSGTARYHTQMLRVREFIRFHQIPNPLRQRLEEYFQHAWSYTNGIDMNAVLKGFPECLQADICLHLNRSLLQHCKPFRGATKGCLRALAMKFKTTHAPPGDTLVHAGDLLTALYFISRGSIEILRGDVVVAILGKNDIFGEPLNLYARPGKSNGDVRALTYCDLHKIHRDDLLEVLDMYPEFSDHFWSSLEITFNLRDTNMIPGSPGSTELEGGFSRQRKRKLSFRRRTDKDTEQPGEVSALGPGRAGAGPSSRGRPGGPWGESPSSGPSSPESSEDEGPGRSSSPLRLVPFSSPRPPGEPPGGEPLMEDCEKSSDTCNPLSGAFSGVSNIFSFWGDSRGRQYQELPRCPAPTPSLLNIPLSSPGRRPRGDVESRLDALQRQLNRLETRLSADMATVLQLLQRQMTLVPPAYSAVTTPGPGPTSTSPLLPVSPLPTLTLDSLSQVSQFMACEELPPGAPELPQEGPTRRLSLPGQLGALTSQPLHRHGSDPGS
row,SMILES,"hERG current change (%, negative = inhibition) at 10uM [%]"
1,Fc1ccc(-c2nnc3ccc(N4CCCC4)nn23)cc1,5.51
2,COc1ccc(NC(=O)CN2CCN(CC#N)CC2)cc1,-75.6
3,Cc1ccc(/C=C(\NC(=O)c2ccccc2)C(=O)OCc2ccccc2)cc1,10.3
4,Cc1cccc(NC(=O)Nc2cccc(Oc3c(F)c(F)c(F)c(F)c3F)c2)c1,8.83
5,Cc1ccc(NC(=O)c2ccccc2NC(=O)c2cccs2)cc1,20.1
6,CCN(CC)S(=O)(=O)c1cccc(C(=O)Nc2cccnc2)c1,-17.7
7,CCOC(=O)c1ccc2cccc(C)n2c1=O,3.05
8,COC(=O)c1ccccc1NC(=S)NC(=O)COc1ccccc1Cl,-4.5
9,CC(=O)Nc1cccc(NC(=O)CSc2nc(=O)n(CCN3CCOCC3)c3c2CCCC3)c1,0.233
10,O=C(Cc1ccccn1)c1ccc(Cl)cc1,17
11,CCc1ccccc1N1CCN(S(=O)(=O)c2ccc(F)c(C)c2)CC1,4.43
12,CC(=O)N1CCN(C(=O)c2ccc(-c3cccc(C(F)(F)F)c3)o2)CC1,-53.5
13,COc1cc(/C=N/N(C)C2=NS(=O)(=O)c3ccccc32)cc(OC)c1OC,7.82
14,Cc1ccc(C(=O)NCCNC(=O)c2ccccc2)cc1,8.24
15,CC(C)Oc1ccc(-c2nc(NCC3CCCO3)c3ccccc3n2)cc1 (stereo not drawn),-27.4
16,COc1ccccc1N1CCN(CCCCN2C(=O)C3CCCCN3C2=O)CC1 (stereo not drawn),-12.8
17,C=CCn1c2ccccc2c2nnc(SCCN3CCCCC3)nc21,-46.4
18,CC(C)(C)c1ccc(C(=O)OCCN2CCCCC2)cc1.Cl,-47.6
19,Cc1cccc(-c2nc(Nc3cccc(O)c3)c3ccccc3n2)c1,21.8
20,CCOC(=O)c1cccc(NC(=O)/C=C/c2cccc([N+](=O)[O-])c2)c1,-15.4
21,CCOC(=O)C1(CCOC)CCN(Cc2nc(-c3cccs3)oc2C)CC1,-30.8
22,COc1ccccc1NC(=O)CC1C(=O)Nc2c1c(=O)n(C)c(=O)n2C (stereo not drawn),4.88
23,C=CCn1cc(C(=O)NCCOC)c(=O)c2cc(S(=O)(=O)N3CCCCCC3)ccc21,-65.8

row,SMILES,"hERG current change (%, negative = inhibition) at 10uM [%]"
1,O=C(CSc1cccc[n+]1[O-])Nc1ccc2c(c1)OCO2,6.96
2,CCC(C)c1ccc(NC(=O)C2CC2)cc1 (stereo not drawn),5.22
3,O=c1[nH]c(=S)n(CCC2=CCCCC2)c(O)c1C=NC1CCN(Cc2ccccc2)CC1,-55
4,COC(=O)c1ccc(OCC(O)CN(CCO)CCO)cc1 (stereo not drawn),-3.29
5,Cc1cccn2c(=O)c(/C=C(\C#N)C(=O)NCc3ccco3)c(N3CCCCC3)nc12,-37.8
6,COc1cc(C(=O)OC(C)C(=O)NC(=O)NC2CCCCC2)ccc1OC(F)F (stereo not drawn),-51.2
7,Cc1ccc(CNCC2CCCO2)o1 (stereo not drawn),7.37
8,CC1CC(C)CN(S(=O)(=O)c2cccc(C(=O)N3CCN(c4ccc(F)cc4)CC3)c2)C1 (stereo not drawn),-51.9
9,COc1cc(C2NC(=O)NC(C)=C2C(=O)OCC2CCCO2)cc(OC)c1OC (stereo not drawn),18.8
10,CN(C)CCCOc1ccc(C(C)(C)c2ccccc2)cc1.O=C(O)C(=O)O,-16.5
11,COc1ccc(C(=O)C2CCCN(Cc3ccc(C)s3)C2)cc1OC (stereo not drawn),-71.6
12,C=CCn1c(=O)c(C(=O)NCCN(CC)CC)c(O)c2ccccc21.Cl,-19.2
13,Cc1cc(NC2CCCCC2)n2c(n1)nc1ccccc12,-55.1
14,O=[N+]([O-])c1ccc(NCCO)c2ncccc12,2.11
15,COc1cccc2c1OCC([C@@H]1C[C@H]3CN(Cc4cccc(Cl)c4)C(=O)[C@]34CCCN14)=C2,-45.2
16,CCCCCCNC(=O)C(C(=O)OCC)C1CCCCC1 (stereo not drawn),-4.59
17,Cc1nn2c(=O)cc(CSc3ccccc3NC(=O)c3ccccc3F)nc2s1,-3.29
18,Cc1cccc(N(C(=O)c2csnn2)C(C(=O)NCc2ccccc2)c2ccc(C)o2)c1 (stereo not drawn),-54.6
19,CCOc1ccc(/C=C2\SC(=S)N(NC(=O)c3ccncc3)C2=O)cc1OC,16.9
20,Cn1c(-c2ccccc2)cnc1SCC(=O)N1CCCc2ccccc21,-27.9
21,O=S(=O)(c1cccc(F)c1)N1CCN(Cc2ccc3c(c2)OCO3)CC1,-35.8
22,C[C@H](NC(=O)N1CCn2c1nc1ccccc12)C(=O)NCC1CCCO1 (stereo partly drawn),20.8
23,Cc1cccc(C)c1NC(=O)C(NC=O)c1ccccc1Cl (stereo not drawn),0.855

row,SMILES,"hERG current change (%, negative = inhibition) at 10uM [%]"
1,Cl.OCCNCc1cccc(OCc2ccccc2Cl)c1,-17.6
2,COC(=O)c1cc(S(=O)(=O)NCC2CCN(Cc3ccc(Cl)cc3)CC2)c[nH]1,-71.2
3,Cc1ccc2nc(-c3ccc(NC(=O)CN4C(=O)NC(C)(c5ccc(OC(F)F)cc5)C4=O)cc3)sc2c1 (stereo not drawn),12.4
4,CC(=O)Nc1ccc2nc(NC(=O)c3ccc([N+](=O)[O-])s3)sc2c1,8.75
5,OC(CN1CCCCC1)Cn1c2ccccc2c2cc(Br)ccc21 (stereo not drawn),-33.1
6,Br.C=CCN1C(c2ccc(Br)cc2)=CS/C1=C(/C#N)c1nnc(N2CCOCC2)n1-c1ccccc1,-13.4
7,COc1cccc(SCc2noc(C(=O)NCC3CC3)c2C(=O)NCC2CC2)c1,-43.5
8,Cc1ccc(C(=O)N(Cc2sccc2C)C2CCS(=O)(=O)C2)cc1 (stereo not drawn),-28.2
9,CN1CCN(C=NC2=NN(c3cccc(C(F)(F)F)c3)CC2)CC1,-23.9
10,Cc1nc2ccccc2c(=O)n1/N=C/c1ccccc1Cl,12.8
11,O=C(O)C(=O)O.c1ccc(CCN(Cc2ccccc2)C2CCN(C3CCCC3)CC2)cc1,-77
12,Nc1nnc(SCC(=O)NNC(=O)c2ccc(Cl)cc2)s1,-0.0303
13,COc1cccc(-c2nc(N3CCN(C)CC3)c3ccccc3n2)c1O,-30.8
14,CCCCCCn1cnc2c(oc3nc4c(cc32)CCCC4)c1=O,5.16
15,Cc1ccc(NC(=O)NNC(=O)c2cc3ccccc3cc2O)c(C)c1,27.4
16,O=C(CSc1ncnc2c1cnn2-c1ccc(Cl)cc1)NCc1ccc2c(c1)OCO2,13.7
17,Cl.Fc1ccc(COc2ccccc2CNCc2ccncc2)cc1,-32.6
18,Cc1cccc(C)c1NC(=S)N(CCc1ccncc1)C(C)C,-1.45
19,N/C(=N\OC(=O)c1ccccc1Cl)c1ccccc1,-16.2
20,O=C(CN1C(=O)C2C3C=CC(C4CC34)C2C1=O)Oc1ccccc1 (stereo not drawn),0.512
21,O=C(Nc1ccnn1C1CCN(C(=O)c2cc(Cl)ccc2F)CC1)C1CCOC1 (stereo not drawn),23.6
22,O=C(COc1ccc(Br)cc1CNC1CCCCC1)NCCc1ccccc1,-77
23,Cn1cc(CC(=O)N2CCN(c3ccccc3F)CC2)c2ccccc21,-9.66

row,SMILES,"hERG current change (%, negative = inhibition) at 10uM [%]"
1,Cc1cc(C)c(S(=O)(=O)NCC(c2cccnc2)N2CCN(Cc3ccccc3)CC2)c(C)c1 (stereo not drawn),-69.5
2,CCN(CC)CCNC(=O)c1ccc(NC(=O)Cc2ccccc2F)cc1,-6.75
3,O=C(NCc1ccco1)c1cccn2c(=O)c3c4c(sc3nc12)CCCC4,13.6
4,Nc1c(-c2ccccc2)sc2ccc3ccccc3[n+]12.O=S(=O)([O-])c1ccccc1,-58.3
5,CCOC(=O)c1nsnc1NCCSC(=N)N.I,3.69
6,CCOC(=O)C1CCN(C(=O)CN(c2ccc3c(c2)OCCO3)S(C)(=O)=O)CC1,-4.03
7,CCOC(=O)C1CCN(c2c(NCCCN3CCCCC3)c(=O)c2=O)CC1,6.88
8,Cc1nc2ccccc2c(=O)n1/N=C/c1ccc([N+](=O)[O-])o1,-53.3
9,COc1cc(NC(=O)C2CCN(c3cnccn3)CC2)cc(OC)c1OC,19.5
10,Cc1c(O)c(S(=O)(=O)c2ccccc2)c(=O)n(-c2ccccc2)c1-c1ccccc1,3.84
11,CS(=O)(=O)NC1CCN(Cc2ccccc2)CC1,-2.95
12,Cc1cccc(N/C(N)=N/c2nc(C)cc(C)n2)c1,-28
13,CC(=O)Nc1ccc(NC(=O)c2ccc(N(C)S(=O)(=O)c3ccc(C)cc3)cc2)cc1,6.8
14,COc1ccc(N2CCN(CC(O)COc3c(OC)cccc3OC)CC2)cc1.Cl (stereo not drawn),-35.3
15,O=C(Nc1nc2ccccc2[nH]1)c1cccc(Cl)c1,17.5
16,CN1CCN(c2nc(-c3ccc(Cl)c(Cl)c3)nc3ccccc23)CC1,6.63
17,COCCn1c(SCC(=O)Nc2cc(OC)ccc2OC)nc2c(c1=O)SC(C)C2 (stereo not drawn),-18.5
18,Cc1nn(Cc2ccc(Cl)cc2)c2sc(C(=O)O)cc12,31.1
19,Cc1ccc(C)c(OCCCN2CCCC2)c1.O=C(O)C(=O)O,-54.9
20,CCOC(=O)C1(CC2CCCCO2)CCN(Cc2nccn2-c2ccc(OC)cc2)CC1 (stereo not drawn),-5.78
21,CN(C)P1(N(C)C)=Nc2c(c(N)nn2C)C(c2ccccc2)=N1,-6.87
